From PubChem BioAssay AID1508600 (Functional Genomics Laboratory (NCATS/FGL), 2020) come the findings set out here.

Among all 53,000 sequences or so, about 3,700 (7%) were called active.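 The calls were made as follows: active = gene knockdowns whose robust z-score for IL-1 alpha signal is at least 2 or at most -2, so actives lie on both sides; inactive = the rest.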 The entries come from a sample that favours actives as a whole.

The test in a line: Components of the Cytosolic LPS Sensing Pathway: Gene Identification via Genome-wide siRNA Screen.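 Also: robust z of the log signal after scaling to non-targeting control siRNA wells of the plate.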 The settings on record: RAW264.7 macrophages, IL-1a HTRF, actives lie on both sides, screened at 100 nM (by protocol), cells primed 5 h with Pam3CSK4 first. In a few lines:
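Mouse macrophage line RAW264.7 is transfected with siRNA (100 nM final), grown 48h, primed with TLR ligand Pam3CSK4 5 h and given intracellular LipidA 24 h. IL-1a in supernatant is read by HTRF and viability by luminescence.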
On to GCCACAAUGGGCAGUCUUATT against Kcp, for which the z-score was 0.0139 (inactive).

As to UAGAAUUGAUUGAGGACUCTT against Ly6c1, the z-score is 0.602 (inactive).

Consider GGUGCUUAUAUUGCUUCCCTT against Psmb5, for which the z-score was -0.147 (inactive).

Consider GGAAAAGAAGUUUAAACGGTT against Svs6, for which the z-score is -0.413 (inactive).

As to GGAAAUGUUUACCUGCCAUTT against Zfp512, the z-score is 2.32 (active).

With CGACUACCUGGAUAUCUACTT against Efna2, the z-score was -0.292 (inactive).

Regarding GCUGAACAUUAGCUUCAAUTT against Lrrc9, the z-score was -1.42 (inactive).

On to CCAGUUACUAGUAAUACUCTT against Mcm3ap, for which the z-score was -0.0482 (inactive).

As for GGCCUGGUGCUACUUCUCATT against Fam160a2, the z-score is -0.0704 (inactive).

Regarding CCAGUAUCUAAUUGGAAUATT against Paqr8, the z-score is 2.07 (active).

GGAUCAAUUGGCACUAGACTT against Zfp787: the z-score was -1.31 (inactive).

Take GGUAGGAGGUAUUUCCCACTT against Shisa5: the z-score is 0.197 (inactive).

For the sequence GGAACUUGUACAAAUAGGATT against Lpcat1, the z-score was 0.587 (inactive).

For the sequence GGCUGUUCGUGCAAGCCUATT against Bahcc1, the z-score was 0.544 (inactive).

In the case of GGUAUAAAGAACUCUGUCATT against Cep78, the z-score is -2.49 (active).

As to GCCCAUCUUAGCAUUCUCUTT against Aldh4a1, the z-score was -1.91 (inactive).

In the case of CCUCUACGAUGACUGGAUGTT against Sh3bp1, the z-score is 0.227 (inactive).

In the case of CGAUUACAUCCUUUUUGACTT against Gpn3, the z-score was -0.228 (inactive).

UGCGGUUGAAUUCUCCCAUTT against Fbll1: the z-score is -0.525 (inactive).

GGCCAGUGUAUUUGACCUGTT against Slc22a18: the z-score is -1.24 (inactive).

GGCUACUGUUGCUGCAUUUTT against Lin7c: the z-score is -2.49 (active).

“GGUCCUUUUUUCAACCAGCTT against Sh3gl1”: the z-score was -0.259 (inactive).

For “GGAUCAUUUACAUUCAUACTT against Alg12”, the z-score is -2.6 (active).

With GGUCGAAAUGAUCUCCAACTT against Poli, the z-score was -0.687 (inactive).

As for GACACCCUGUGACACCAAGTT against Sprr1b, the z-score was -0.597 (inactive).

On to GGAAAGAGGAAUCAAGAAATT against Slc23a2, for which the z-score was -1 (inactive).

As for GGGACAGGUUGAGGUCUAUTT against Vmn1r233, the z-score is 2.01 (active).

With GCAGAGUCUGGAUCAACAUTT against Efcab14, the z-score was -0.583 (inactive).

With GCUAUUUGACUUGUUGUAATT against Rab30, the z-score was 0.269 (inactive).

For the sequence GGGAACUCGAACAAGAAUUTT against Six1, the z-score was 1.11 (inactive).

For GCAAACUAUAGGUGCGUUGTT against Dscc1, the z-score is 0.885 (inactive).

With GGUGUUAACAAAAUGUACCTT against Phyh, the z-score was 2.54 (active).

With GGGAGAUCUCCAACACCAATT against Dipk1b, the z-score is -1.02 (inactive).

With CGGCUAAGGAAAAAUGUGATT against Nr1h4, the z-score was -1.26 (inactive).

In the case of GUAUGUUUGGGCUUAGCCUTT against Olfr1348, the z-score was -1.21 (inactive).

On to GGGAGGAGAGGACAAAUUATT against Ywhae, for which the z-score was 1.66 (inactive).

Regarding CCUUGGACUAUGGCAAAAATT against Neurod6, the z-score was 0.418 (inactive).

Regarding GGCUUUUCUGGCUAUCCACTT against Anxa7, the z-score was -0.774 (inactive).

Consider CCCGAGAACAUCUUGUACGTT against Rps6ka4, for which the z-score was 2.69 (active).

In the case of GCUCUGAUCAUUUGACUUGTT against Ovca2, the z-score is 0.128 (inactive).

As to CAGGCUGGUUACUUUGGCUTT against Lhfpl5, the z-score was -0.246 (inactive).

As for CCACCGGAUCGAAGACAGUTT against Tanc2, the z-score was -1.28 (inactive).

Take GGCUUCAAAACAUUUUCAGTT against Kansl1l: the z-score was 2.81 (active).

Consider GGGCAAAAUCGUGUCAAGCTT against Dpp9, for which the z-score is 0.253 (inactive).

As for GGCAAUAACAUUGCCUCGGTT against Igf1r, the z-score is 0.632 (inactive).

In the case of GGCUGAAGGAGCAAUCAAATT against L3mbtl3, the z-score was 1.85 (inactive).

For the sequence CGAGAUGUACCUUGAUACUTT against Idh3a, the z-score was 1.44 (inactive).

On to GGUGAUGGAAAUAAACUACTT against Dhrs7b, for which the z-score is 1.44 (inactive).

Turning to GGAUGUCAACAUUCGAGAUTT against Tmem231, the z-score is 0.993 (inactive).

On to GCUAUAACCUCACCGAGAATT against Tedc2, for which the z-score is 2.09 (active).

For the sequence GCCUGGAGAAGUGAACUCUTT against Tll1, the z-score is -1.65 (inactive).

In the case of GGUGAUGGUGAACAAGAAATT against Lgals9, the z-score was -0.811 (inactive).

As to GGCUACCCUUUUGAACCUCTT against Psmd3, the z-score was -2.81 (active).

On to GCAAACAUGUCAAGUCCGATT against Actl6b, for which the z-score is 1.07 (inactive).

As for GGCUCUCUUUAGAACAGACTT against Rad17, the z-score is 0.479 (inactive).

GGAACAAAGACAUGUAUCATT against Zgpat: the z-score was -0.931 (inactive).

Take CGGUCUUCCCGUGGUUCAATT against Gm5114: the z-score is -0.992 (inactive).

In the case of GCAUAGGAGAGACCAACAUTT against Zcchc10, the z-score was -2.42 (active).

In the case of CCAUCUCUUACUAUCCAUGTT against Cmbl, the z-score was -1.03 (inactive).

Turning to GGAAAUAGAAGACCAGUUUTT against Srsf3, the z-score is -1.43 (inactive).

Take GGUAGAAGUGAAAAAGAUATT against Bhmt: the z-score was -0.386 (inactive).

As for CGCAUAUCUAGAAUGGUUATT against 2810021J22Rik, the z-score was 1.74 (inactive).

For the sequence GGUGUUGGAUCAUGAUGUUTT against Nf2, the z-score is -2.14 (active).

Turning to GGAGAAUUACGGUGCCAACTT against Ncoa3, the z-score is -0.354 (inactive).

Consider GCCUUACAUGAGCCCAUGUTT against Olfr550, for which the z-score was -1.96 (inactive).

GCUGAAAUAGUUGCUAAAUTT against Usp6nl: the z-score was 0.443 (inactive).

On to GCCGGAUCUAUUAAAGAAATT against Hdac2, for which the z-score is 0.134 (inactive).

GGAGGUAUGGCGGUGAUUATT against Krt77: the z-score is 0.718 (inactive).
